From PubChem BioAssay (Tox21) come the findings set out here.

The nature of experiment [1]: qHTS assay to identify small molecule antagonists of the glucocorticoid receptor (GR) signaling pathway - cell viability counter screen (AID 720693). Note: nearly all actives have a fitted effect of over 55% in size. A general note: qHTS replaces the single test concentration by a dilution series.
Experiment [2] can be described thus: qHTS assay for identifying genotoxic compounds that show differential cytotoxicity against isogenic chicken DT40 cell lines with known DNA damage response pathways - wild type cell line (AID 743012). Note: nearly all actives have a fitted effect of over 60% in size. Note: potency is the fitted concentration of half-maximal effect. The essentials:
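Quantitative HTS on parental DT40 cells: 40 h compound treatment at 37 C/5% CO2, with viability then determined by CellTiter-Glo luminescence. Values serve as the DNA repair-proficient reference for differential cytotoxicity.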

Experiment [3] is described as follows: qHTS assay for identifying genotoxic compounds that show differential cytotoxicity against isogenic chicken DT40 cell lines with known DNA damage response pathways - Rev3 mutant cell line (AID 743014). Note: nearly all actives have a fitted effect of over 55% in size. Note: potency is the fitted concentration of half-maximal effect.
A short description of experiment [4]: qHTS assay for identifying genotoxic compounds that show differential cytotoxicity against isogenic chicken DT40 cell lines with known DNA damage response pathways - Rad54/Ku70 mutant cell line (AID 743015). Note: nearly all actives have a fitted effect of over 60% in size. Note: potency is the fitted concentration of half-maximal effect.
Experiment [5] in a line: qHTS assay to identify small molecule antagonists of the androgen receptor (AR) signaling pathway - cell viability counter screen (AID 743033; note: nearly all actives have a fitted effect of over 45% in size).
A short description of experiment [6]: qHTS assay to identify small molecule antagonists of the androgen receptor (AR) signaling pathway using the MDA cell line - cell viability counter screen (AID 743041; note: nearly all actives have a fitted effect of over 45% in size). In short, it runs like this: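 Same-well cytotoxicity was assessed by CellTiter-Fluor in MDA-kb2 AR-luc cells after 16 h of compound treatment under R1881 agonism.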
A short description of experiment [7]: qHTS assay to identify small molecule antagonists of the thyroid receptor (TR) signaling pathway - cell viability counter screen (AID 743064). Note: nearly all actives have a fitted effect of over 50% in size. The essentials: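 GH3.TRE-Luc rat pituitary cells dosed after 4 hr plating, co-stimulated with T3 at 1 nM final, incubated 23.5 h at 37 C. Viability measured in the same wells by CellTiter-Fluor fluorescence after 30 min further at 37 C.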

Experiment [8] in a line: qHTS assay to identify small molecule antagonists of the estrogen receptor alpha (ER-alpha) signaling pathway - cell viability counter screen (AID 743074; calls by dose curve;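 note: HEK293 cells carrying ER-alpha-UAS-bla reporter stimulated with 17beta-estradiol; nearly all actives have a fitted effect of over 45% in size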).
A short description of experiment [9]: qHTS assay to identify small molecule antagonists of the estrogen receptor alpha (ER-alpha) signaling pathway using the BG1 cell line - cell viability counter screen (AID 743081).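 Note: compound given together with 17beta-estradiol as the ER stimulus; series mostly up to about 70 µM; nearly all actives have a fitted effect of over 45% in size.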
The next experiment addresses Aromatase (Homo sapiens) (UniProt P11511). The experiment in a line: qHTS assay to identify aromatase inhibitors (AID 743083). Note: series mostly up to about 70 µM; nearly all actives have a fitted effect of over 55% in size.
Experiment [10] is described as follows: qHTS assay to identify small molecule antagonists of the thyroid receptor (TR) signaling pathway (AID 743065). Note: series mostly up to about 70 µM; nearly all actives have a fitted effect of over 55% in size. In short, it runs like this: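 GH3.TRE-Luc rat pituitary cells (two TREs driving luciferase) were dosed with compound, then stimulated with 1 nM T3 (final) for 23.5 h at 37 C. ONE-Glo luminescence was the read-out, with CellTiter-Fluor fluorescence as the cytotoxicity counter-screen.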

Experiment [11] concerns thyroid hormone receptor (rat, GH3 cells). The experiment in a line: qHTS assay to identify small molecule agonists of the thyroid receptor (TR) signaling pathway (AID 743066; calls by dose curve).
In experiment [12] the target is Estrogen receptor (Homo sapiens) (UniProt P03372). The experiment can be described thus: qHTS assay to identify small molecule antagonists of the estrogen receptor alpha (ER-alpha) signaling pathway (AID 743069; active = well fitted curve in the direction sought with a large enough effect in the signal ratio in the repeat runs, not every such curve was filed as active; the % refers to the signal ratio). The essentials:
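Reporter cells (ER-alpha-bla, HEK293 background) are conditioned overnight in stripped-serum medium (2% charcoal-stripped FBS). Compound and 17beta-estradiol exposure runs 18 hr at 37C, 5% CO2.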

The target is the same in experiment [13]. The experiment can be described thus: qHTS assay to identify small molecule agonists of the estrogen receptor alpha (ER-alpha) signaling pathway (AID 743075; calls by dose curve;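 note: HEK293 GripTite cells with ER-alpha and UAS-driven beta-lactamase reporter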).
For experiment [14] the target is unchanged. The experiment can be described thus: qHTS assay to identify small molecule agonists of the estrogen receptor alpha (ER-alpha) signaling pathway using the BG1 cell line (AID 743079). Note: nearly all actives have a fitted effect of over 20% in size. Note: potency is the fitted concentration of half-maximal effect.
The nature of experiment [15]: qHTS assay to identify small molecule antagonists of the estrogen receptor alpha (ER-alpha) signaling pathway using the BG1 cell line (AID 743080; calls by dose curve;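 note: BG1 cells stimulated with 17beta-estradiol alongside compound; series mostly up to about 70 µM; nearly all actives have a fitted effect of over 25% in size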). The essentials: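 Luminescence from a 4×ERE-luciferase reporter in BG1-Luc-4E2 cells served as read-out. Cells, pre-cultured 5 days in stripped-serum phenol-red-free medium, were exposed to compound with 17beta-estradiol co-stimulation for 21.5 h at 37 C.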

In experiment [16] the target is Androgen receptor (Homo sapiens) (UniProt P10275). The experiment can be described thus: qHTS assay to identify small molecule antagonists of the androgen receptor (AR) signaling pathway (AID 743035; active = well fitted inhibition curve with a large enough effect in the signal ratio in the repeat runs, not every such curve was filed as active; the % refers to the signal ratio). In short, it runs like this:
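Cell line: GeneBLAzer AR-UAS-bla GripTite (HEK293). Stimulus: R1881 added after compound. Exposure: 16 h, 37C, 5% CO2. Readout: LiveBLAzer B/G FRET fluorescence after 2 h at room temperature.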

For experiment [17] the target is unchanged. The experiment can be described thus: qHTS assay to identify small molecule agonists of the androgen receptor (AR) signaling pathway (AID 743036; active = well fitted activation curve with a large enough effect in the signal ratio in the repeat runs, with a control signal flat, not every such curve was filed as active; the % refers to the signal ratio). In short, it runs like this: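 AR-UAS-bla HEK293 cells, plated 4 h before dosing, were treated with compound for 16 h at 37C. beta-Lactamase reporter read after 2 h with LiveBLAzer B/G FRET substrate at room temperature.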

Experiment [18] shares this target. The experiment can be described thus: qHTS assay to identify small molecule agonists of the androgen receptor (AR) signaling pathway using the MDA cell line (AID 743040; note: nearly all actives have a fitted effect of over 20% in size). In short, it runs like this: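 Human breast carcinoma MDA-kb2 reporter cells (MMTV-luc, AR/GR elements) were treated for 16 h at 37C in 0% CO2 following a 5 h settling period. Signal was quantified by ONE-Glo luminescence.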

The target is the same in experiment [19]. The experiment can be described thus: qHTS assay to identify small molecule antagonists of the androgen receptor (AR) signaling pathway using the MDA cell line (AID 743042; note: nearly all actives have a fitted effect of over 55% in size). The essentials:
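MDA-kb2 breast carcinoma cells carrying MMTV-luciferase (AR/GR responsive) were co-treated with compounds and the agonist R1881 for 16 h at 37C. Inhibition read as ONE-Glo luminescence; CellTiter-Fluor fluorescence measured in parallel for cytotoxicity.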

Where “and” joins values, the source holds several entries; their conditions need not be identical. Identical values can stand only once. Inconclusive results are not listed. Some structures have more than one record in an assay (separate samples or runs), and their calls can disagree. Calls of active or inactive are those of the source. Unless noted, calls come from the whole dose curve; as a rule, active = well fitted curve in the direction sought with a large enough effect in the repeat runs; inconclusive = weak or mixed curves; inactive = no such curve, though single readings can be large; an effect the other way counts as inactive or inconclusive.

Chain of Aromatase (Homo sapiens) (P11511 whole entry, looked up): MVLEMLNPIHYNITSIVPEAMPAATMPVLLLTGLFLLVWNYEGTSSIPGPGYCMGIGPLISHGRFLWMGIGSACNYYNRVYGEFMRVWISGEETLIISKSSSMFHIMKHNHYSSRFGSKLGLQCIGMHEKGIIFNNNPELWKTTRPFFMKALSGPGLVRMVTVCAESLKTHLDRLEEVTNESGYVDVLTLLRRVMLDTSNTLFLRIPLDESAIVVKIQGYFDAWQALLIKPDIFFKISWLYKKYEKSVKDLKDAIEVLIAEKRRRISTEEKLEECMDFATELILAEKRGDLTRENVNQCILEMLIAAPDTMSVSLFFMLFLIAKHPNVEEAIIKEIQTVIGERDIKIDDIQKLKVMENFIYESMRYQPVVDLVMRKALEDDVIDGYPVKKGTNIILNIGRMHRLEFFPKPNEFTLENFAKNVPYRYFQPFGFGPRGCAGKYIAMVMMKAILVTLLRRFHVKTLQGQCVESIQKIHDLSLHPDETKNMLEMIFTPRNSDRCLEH
Chain of Estrogen receptor (Homo sapiens) (P03372 whole entry, looked up): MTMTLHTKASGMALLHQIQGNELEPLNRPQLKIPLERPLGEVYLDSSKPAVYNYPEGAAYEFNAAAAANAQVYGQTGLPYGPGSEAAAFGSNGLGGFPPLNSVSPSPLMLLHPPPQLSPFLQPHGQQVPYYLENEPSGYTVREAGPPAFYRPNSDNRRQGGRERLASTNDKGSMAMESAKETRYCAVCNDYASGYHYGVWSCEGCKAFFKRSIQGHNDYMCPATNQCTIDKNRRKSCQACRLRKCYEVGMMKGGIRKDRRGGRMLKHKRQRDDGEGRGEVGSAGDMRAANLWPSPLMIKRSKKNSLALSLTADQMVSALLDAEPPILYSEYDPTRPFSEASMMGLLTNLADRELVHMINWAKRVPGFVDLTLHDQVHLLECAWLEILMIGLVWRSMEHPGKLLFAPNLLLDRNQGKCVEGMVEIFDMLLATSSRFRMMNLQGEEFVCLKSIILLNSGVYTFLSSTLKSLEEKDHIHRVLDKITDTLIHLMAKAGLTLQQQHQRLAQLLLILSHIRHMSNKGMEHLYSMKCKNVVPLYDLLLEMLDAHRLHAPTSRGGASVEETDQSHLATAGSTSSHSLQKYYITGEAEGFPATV
Chain of Androgen receptor (Homo sapiens) (P10275 whole entry, looked up): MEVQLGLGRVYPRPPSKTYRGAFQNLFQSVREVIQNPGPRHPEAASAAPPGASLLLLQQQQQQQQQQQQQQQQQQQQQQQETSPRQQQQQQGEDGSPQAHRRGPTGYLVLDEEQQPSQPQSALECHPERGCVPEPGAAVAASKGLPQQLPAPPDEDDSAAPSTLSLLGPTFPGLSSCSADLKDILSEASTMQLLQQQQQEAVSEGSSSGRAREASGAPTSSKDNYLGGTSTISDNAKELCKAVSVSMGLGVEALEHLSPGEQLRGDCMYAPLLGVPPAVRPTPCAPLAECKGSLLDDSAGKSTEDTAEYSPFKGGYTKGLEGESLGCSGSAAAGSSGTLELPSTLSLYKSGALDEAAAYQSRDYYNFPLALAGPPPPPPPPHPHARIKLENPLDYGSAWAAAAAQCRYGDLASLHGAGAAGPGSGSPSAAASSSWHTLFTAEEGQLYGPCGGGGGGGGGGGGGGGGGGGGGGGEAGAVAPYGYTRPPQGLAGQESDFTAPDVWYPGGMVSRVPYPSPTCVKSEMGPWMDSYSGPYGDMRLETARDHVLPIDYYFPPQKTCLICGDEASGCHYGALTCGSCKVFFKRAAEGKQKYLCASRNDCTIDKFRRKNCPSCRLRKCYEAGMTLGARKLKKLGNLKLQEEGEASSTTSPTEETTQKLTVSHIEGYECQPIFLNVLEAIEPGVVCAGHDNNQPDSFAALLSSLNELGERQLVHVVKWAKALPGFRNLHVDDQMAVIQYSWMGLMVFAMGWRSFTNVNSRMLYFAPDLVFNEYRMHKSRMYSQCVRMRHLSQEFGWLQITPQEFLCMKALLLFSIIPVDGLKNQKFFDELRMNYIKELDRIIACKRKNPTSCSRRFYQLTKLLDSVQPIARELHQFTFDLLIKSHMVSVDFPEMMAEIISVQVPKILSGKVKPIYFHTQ

With `CC(=O)/C=C/c1ccccc1`, the Potency result (in experiment [1]; in experiment [2]; in [3]; in experiment [4]; in [7]; in the experiment with Aromatase (Homo sapiens)) was “inactive” each time. Moreover, the compound was called inactive in [5], in experiment [6], in [8] and in experiment [9].
As to `CN(C)C(=O)Cl`, the Potency result in experiment [1], in experiment [2], in [3], in [4], in [7] and in [10] was “inactive” throughout. Moreover, the Potency result (in experiment [11]; in experiment [12]; in experiment [14]; with Aromatase (Homo sapiens)) was “inactive” throughout. In addition, the outcome in [6], in experiment [8], in experiment [13], in experiment [15] and in experiment [9] was inactive.
`Nc1ccc([As](=O)(O)O)cc1`: the Potency result in experiment [1], in experiment [2], in [7], in experiment [10], in experiment [11] and in experiment [12] was “inactive” throughout. For the same compound, the Potency entry (in experiment [14]; in the experiment with Aromatase (Homo sapiens)) was “inactive” each time. Moreover, the Potency result in experiment [3] was “inactive and 29.8 µM (active)”; in [4], “inactive and 13.3 µM (active)”. For the same compound, the outcome in experiment [5], in [6], in experiment [8], in experiment [13], in experiment [15] and in [9] was inactive.
In the case of `C=CC(=O)OCCCCCC(C)C`, the Potency entry in [1], in experiment [2], in [3], in experiment [4], in experiment [16] and in experiment [19] was “inactive” each time. In addition, the Potency entry (in experiment [7]; in [10]; in experiment [11]; in experiment [12]; in the experiment with Aromatase (Homo sapiens)) was “inactive” each time. Also, the compound was classed as inactive in [17], in experiment [18], in experiment [6], in experiment [8], in experiment [13] and in experiment [15]. In experiment [9], the outcome was inactive. Besides, in experiment [14], the Potency is 80.9 µM (active) and inactive.
Consider `Oc1ccc(Cl)cc1`, for which the Potency result in experiment [1], in experiment [2], in experiment [3], in experiment [4], in experiment [7] and in [10] was “inactive” in each case. Moreover, the Potency result (in [11]; with Aromatase (Homo sapiens)) was “inactive” each time. The result in [5], in experiment [6], in [8] and in experiment [9] was inactive.
`FC(F)(F)c1ccc(Cl)cc1`: the Potency entry in experiment [1], in experiment [2], in [3], in experiment [4], in experiment [7] and in experiment [10] was “inactive” throughout. Further, the Potency result (in experiment [11]; in experiment [12]; in experiment [14]; in the experiment with Aromatase (Homo sapiens)) was “inactive” throughout. For the same compound, the compound was classed as inactive in [5], in [6], in experiment [8], in [13], in experiment [15] and in [9].
`O=S(=O)(O)OOS(=O)(=O)O`: the Potency result in [1], in [2], in experiment [3], in [4], in experiment [7] and in experiment [10] was “inactive” throughout. The Potency result (in [11]; in the experiment with Aromatase (Homo sapiens)) was “inactive” each time. In addition, the compound was classed as inactive in [5], in experiment [6], in [8] and in experiment [9].
With `COP(=S)(OC)SCN1C(=O)c2ccccc2C1=O`, the Potency entry (in experiment [1]; in experiment [4]; in experiment [7]; in experiment [10]; in experiment [11]; with Aromatase (Homo sapiens)) was “inactive” each time. The Potency in experiment [2] was 48.6 µM (active); in experiment [3], 61.6 µM (active). The call in experiment [5], in [6], in experiment [8] and in experiment [9] was inactive.
Turning to `C=CC#N`, the Potency result in experiment [1], in experiment [2], in experiment [3], in [4], in experiment [7] and in [10] was “inactive” throughout. The Potency result (in [11]; in experiment [12]; in experiment [14]; with Aromatase (Homo sapiens)) was “inactive” in each case. The compound was classed as inactive in experiment [5], in experiment [6], in [8], in experiment [13], in experiment [15] and in [9].
